Assay outcomes deposited in PubChem by Center for Chemical Genomics, University of Michigan.
CDC25B-CDK2 inh: human CDC25B-CDK2/CyclinA binding inhibition; AID 1259370; HTRF CDC25B-CDK2/CyclinA binding, anti-His/anti-Flag; hits give high values; z-score (no concentration beside the values); hit rate 0.72% among 94,000; in the data active = z-score above about 3.2
TAR Tat displ: HIV-1 TAR-Tat binding disruption; hit rate 0.6% among 100,000; z-score (concentration not given with the values); HIV-1 TAR RNA, Tat peptide displacement FRET; hits give high values; active = z-score of 3 or more in at least 2 runs
Of the large screens only hits and unclear results are named; the others gave an inactive call. Hits are enriched below; roughly 0.86% of the tested compounds scored in any of these assays.

Cc1cc(C)c2c(n1)nn1c(C)c(CCC(=O)NC3CCCC3)c(C)nc21	none
Clc1cccc(-c2ccc(-c3nn4c(-c5ccco5)nnc4s3)o2)c1	TAR Tat displ 17.4
CCc1nnc(NC(=O)Nc2ccc(OC)cc2)s1	none (no result: TAR Tat displ)
Cc1cc2c(cc3c(SCC(=O)NCc4ccco4)nncn32)o1	TAR Tat displ 27.4 (no result: CDC25B-CDK2 inh)
CCOc1cc(C2CC(=O)N3CN(C4CCCCC4)CSC3=C2C#N)ccc1O (configuration not stated)	CDC25B-CDK2 inh 3.4
Cc1c2c(=O)n(-c3ccccc3)[nH]c2cc(=O)n1Cc1cccnc1	none
CCNC(=O)C(=O)NCC(c1cccs1)S(=O)(=O)c1ccc(F)cc1 (configuration not stated)	none (no result: CDC25B-CDK2 inh)
COc1ccc(NC(=O)Nc2nnc(COc3ccccc3F)s2)cc1	CDC25B-CDK2 inh 4.65
CCOC(=O)C1CCCN1c1ncc(Cl)cc1[N+](=O)[O-] (configuration not stated)	CDC25B-CDK2 inh 13.8
CCC(C(=O)NCCCOC(C)C)n1nc(C)c2sc3ccccc3c2c1=O (configuration not stated)	none
O=C(CSc1nc(-c2cccs2)nc2cc(=O)[nH]n12)Nc1ccccc1	none (no result: CDC25B-CDK2 inh)
Cn1c2c(c(=O)[nH]c1=O)C(c1ccccc1)C1=C(N2)c2ccccc2C1=O (configuration not stated)	none
CCn1c(N)c(C(=O)N2CCCCC2)sc1=S	none (no result: TAR Tat displ)
Cc1cc(-c2onc(C)c2C(=O)Sc2cccc(C(F)(F)F)c2)no1	none (no result: TAR Tat displ)
Cc1cccc(N2CC(=O)N/C2=N\c2nc(C)cc(C)n2)c1	none (no result: TAR Tat displ)
COC(=O)c1cccc2c1NC(c1ccc(Br)cc1)C1CC=CC21 (configuration not stated)	none
CCCCSc1nc2n(n1)C(c1ccccc1C)C1=C(CCCC1=O)N2 (configuration not stated)	none
CCC(C(=O)NCc1ccc(C)o1)n1nc(C)c2sc3ccccc3c2c1=O (configuration not stated)	none
CCCS(=O)(=O)c1ccc(NC(=O)Nc2ccc(Cl)cc2Cl)cc1	none (no result: TAR Tat displ)
CN1CSC2=C(C#N)C(c3ccccc3)CC(=O)N2C1 (configuration not stated)	none
CCNc1cc(N2CCCC(C)C2)c2noc3c2c1C(=O)c1ccccc1-3 (configuration not stated)	TAR Tat displ 4.55
COc1cccc2c1NC(C(=O)O)C1CC=CC21 (configuration not stated)	TAR Tat displ 42
O=c1cc(CSc2nc3ccccc3[nH]2)nc2sc(-c3cccs3)nn12	none
Cc1ccc(-c2n[nH]c3c2cnc2cc4c(cc23)OCCO4)cc1	none (no result: CDC25B-CDK2 inh)
O=C(/C=C/c1cccs1)NC(=S)Nc1ccccc1	CDC25B-CDK2 inh 8.3 (no result: TAR Tat displ)
COc1ccc(CCn2c(C)c3c(C)nn4cc(C)cc4c3c2C)cc1OC	TAR Tat displ 15
COC(=O)C1=C(N)Oc2ccccc2C1C(C#N)C#N (configuration not stated)	CDC25B-CDK2 inh 18.6 (no result: TAR Tat displ)
CCC(NC1CS(=O)(=O)CC1O)C(=O)O (configuration not stated)	none
CCCCN1C(=O)C(O)(CC(=O)c2ccccn2)c2cc(Br)ccc21 (configuration not stated)	none
O=C(Nc1ccccc1)C1CCCN(S(=O)(=O)c2ccc3[nH]c(=O)oc3c2)C1 (configuration not stated)	none (no result: CDC25B-CDK2 inh)
COc1ccc(CN2CSC3=C(C#N)C(c4ccc(OC)cc4)CC(=O)N3C2)cc1 (configuration not stated)	CDC25B-CDK2 inh 6.34
Cc1nn(CC(=O)N2CCCC2)c(=O)c2c(C)n(-c3ccc(Cl)cc3)nc12	none (no result: CDC25B-CDK2 inh)
O=C(c1cn[nH]c1C1CCNCC1)N1CCN(c2ccc(F)cc2)CC1	none (no result: CDC25B-CDK2 inh)
CC(C)Cc1cc(-c2ccccc2)c(C#N)c(N)n1	none
Cc1onc(-c2ccccc2)c1NC(=O)Nc1ccc(C2=NC(C)(C)CO2)cc1	CDC25B-CDK2 inh 5.62 (no result: TAR Tat displ)
COc1ccc(Br)cc1C1CC(=O)N2CN(c3ccccc3)CSC2=C1C#N (configuration not stated)	CDC25B-CDK2 inh 7.6
CC(C)(C)c1csc(-c2ccc(-c3ccccn3)s2)n1	none (no result: TAR Tat displ)
O=C(CSc1nccs1)N1CCN(c2ccccc2)CC1	none (no result: TAR Tat displ)
O=c1cc(CSc2ccc(Cl)cc2)[nH]c2[nH]n(-c3ccccc3)c(=O)c12	TAR Tat displ 4.6
O=C(NC1CCCC1)c1cccc(Nc2nc3ccccc3n3nnnc23)c1	none (no result: CDC25B-CDK2 inh)
Cn1c(=O)c(=O)n(CC(=O)NCCCN2CCCC2=O)c2ccccc21	none (no result: CDC25B-CDK2 inh)
O=C1CC(c2ccco2)Cc2[nH]c(=O)c(-c3nc(-c4cccc(Cl)c4)cs3)cc21 (configuration not stated)	none
CCOC(=O)c1c(NC(=O)COc2cccc(Br)c2)sc(C)c1C	none
